# According to PubChem BioAssay (Tox21):
# “And” between values parts separate entries of the source, which are not always exact repeats. Identical values can stand only once. Records with an inconclusive call do not appear. Entries that show only a call come without a potency. More than one record can exist for a structure, and the calls need not agree. The source made the active and inactive calls. The call rests on the fitted dose curve.
# Biological target: Thyrotropin receptor (Homo sapiens) (UniProt P16473)
# Assay: qHTS assay to identify small molecule agonists of the thyroid stimulating hormone receptor (TSHR) signaling pathway (AID 1224843); further: nearly all actives have a fitted effect of over 45% in size
# Conditions: TSHR-HEK293 cells, cAMP HTRF, agonist mode, 30 min; series mostly up to 92.4 µM
# Text: National Center for Advancing Translational Sciences [NCATS]
# NIH Chemical Genomics Center [NCGC]
# U.S. Environmental Protection Agency [EPA]
# National Institutes of Environmental Health Sciences [NIEHS]
# National Toxicology Program [NTP]
# U.S. Food and Drug Administration [FDA]
# TSHR is the receptor for thyrotropin (thyroid stimulating hormone or TSH), a member of the glycoprotein hormone family. TSH is released by the anterior pituitary gland and is the main regulator of thyroid gland growth and development. Upon binding circulating thyrotropin, a G-protein signal cascade activates adenylyl cyclase and […] cAMP concentration is increased. cAMP is a key second messenger involved extensively in cellular signal transduction pathways associated with the majority of G-protein coupled receptors (GPCRs). The activation of these GPCRs by neurotransmitters, lipids, nucleotides, peptides and hormones results in the activation or the inhibition of plasma membrane-bound adenylate cyclase through heterotrimeric G-proteins. A cell-based TSHR assay was used to screen the Tox21 10K library for compounds that can modulate TSHR in agonist mode.
# Tox21 Assay Protocol Summary:
# TSHR-Hek293 cells were dispensed at 800 cells/4uL/well in 1536-well white plates using a Multidrop dispenser. […] The plates were incubated at room temperature for 30 min. 2.5 ul/well of cAMP-d2 and 2.5ul/well of anti-cAMP-cryptate was added respectively into the assay plates using a Flying Reagent Dispenser. After 1 hr incubation at room temperature, the fluorescence intensity in the plates was measured using an Envision plate reader. Each test compound was measured at 15 concentrations and in triplicates.
# Potency means the concentration at half of the fitted maximal effect.
# Thyrotropin receptor (Homo sapiens), sequence (P16473 whole entry, looked up): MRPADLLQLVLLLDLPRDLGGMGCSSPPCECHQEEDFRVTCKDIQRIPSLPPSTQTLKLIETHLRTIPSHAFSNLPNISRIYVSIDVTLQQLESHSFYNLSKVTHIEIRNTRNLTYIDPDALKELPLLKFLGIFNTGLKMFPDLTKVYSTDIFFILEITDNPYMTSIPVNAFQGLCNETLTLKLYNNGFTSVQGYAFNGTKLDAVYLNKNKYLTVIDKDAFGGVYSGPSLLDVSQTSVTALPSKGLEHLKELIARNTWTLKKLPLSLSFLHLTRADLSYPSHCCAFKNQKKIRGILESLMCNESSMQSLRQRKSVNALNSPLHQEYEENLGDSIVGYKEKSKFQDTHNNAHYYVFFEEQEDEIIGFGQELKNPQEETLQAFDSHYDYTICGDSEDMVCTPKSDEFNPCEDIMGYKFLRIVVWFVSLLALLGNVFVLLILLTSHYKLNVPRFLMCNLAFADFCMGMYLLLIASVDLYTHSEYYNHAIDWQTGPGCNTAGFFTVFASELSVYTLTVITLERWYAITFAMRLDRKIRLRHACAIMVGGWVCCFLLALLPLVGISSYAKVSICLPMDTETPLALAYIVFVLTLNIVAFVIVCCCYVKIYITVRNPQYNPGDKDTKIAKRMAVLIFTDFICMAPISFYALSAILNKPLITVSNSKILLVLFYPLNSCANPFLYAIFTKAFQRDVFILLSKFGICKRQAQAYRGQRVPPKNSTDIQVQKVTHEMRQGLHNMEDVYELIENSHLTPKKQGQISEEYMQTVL
row,Structure (SMILES),Potency
1,C=C(C)C(N)=O,inactive
2,C1CNCCN1,inactive
3,Cc1c(N(C)C)c(=O)n(-c2ccccc2)n1C,inactive
4,CCOCCO,inactive
5,CCN1CCCC1=O,inactive
6,CC1=NN(c2ccccc2)C(=O)C1,inactive
7,CCCCOC(=O)CCCCCCCCC(=O)OCCCC,inactive
8,N[C@@H](Cc1c[nH]c2ccc(O)cc12)C(=O)O,inactive
9,O=C(OCc1ccccc1)c1ccccc1,inactive
10,CC(C)Cc1ccc(C(C)C(=O)O)cc1 (stereo not given),inactive
11,C#C[C@]1(O)CC[C@H]2[C@@H]3CCc4cc(O)ccc4[C@H]3CC[C@@]21C,13.6 µM (active) and 21.7 µM (active) and 8.41 µM (active)
12,O=C(O)CN(CC(=O)O)CC(=O)O,inactive
13,C[C@]12C[C@H](O)[C@H]3[C@@H](CCC4=CC(=O)CC[C@@]43C)[C@@H]1CC[C@@H]2C(=O)CO,12.2 µM (active) and inactive
14,Cc1ccc(O)c(-n2nc3ccccc3n2)c1,inactive
15,COC(=O)C1CCC(C(=O)OC)CC1 (stereo not given),inactive
16,CCCCCCCCCCCCCCCCCC(=O)OCC(O)CO (stereo not given),inactive
17,CCCCCCCC(=O)OCC(O)CO (stereo not given),inactive
18,CC(O)COc1ccccc1 (stereo not given),inactive
19,CO[C@H]1C=CO[C@@]2(C)Oc3c(C)c(O)c4c(O)c(c(/C=N/N5CCN(C)CC5)c(O)c4c3C2=O)NC(=O)/C(C)=C\C=C[C@H](C)[C@H](O)[C@@H](C)[C@@H](O)[C@@H](C)[C@H](OC(C)=O)[C@@H]1C,inactive
20,CCCCCCCCOc1ccc(C(=O)c2ccccc2)c(O)c1,inactive

row,Structure (SMILES),Potency
1,NC(N)=NC(N)=NCCc1ccccc1,inactive
2,CC1(C)O[C@@H]2[C@@H](CO[C@@]3(COS(N)(=O)=O)OC(C)(C)O[C@@H]23)O1,inactive
3,C=CCOC(=O)CC(C)C,inactive
4,c1ccc2[nH]c(-c3cscn3)nc2c1,inactive
5,O=c1c(-c2ccc(O)cc2)coc2cc(O)cc(O)c12,inactive
6,N[C@@H](Cc1c[nH]c2ccccc12)C(=O)O,inactive
7,CCCCC/C(C=O)=C\c1ccccc1,inactive
8,O=[N+]([O-])c1ccc(O)cc1,inactive
9,CCc1cc(C(N)=S)ccn1,inactive
10,CC(=O)Oc1ccccc1C(=O)O,inactive
11,Cc1cccc(Nc2cc(Cl)nc(SCC(=O)O)n2)c1C,inactive
12,CC(=O)OC/C=C(C)/C=C/C=C(C)/C=C/C1=C(C)CCCC1(C)C,inactive
13,NC(=O)N/N=C/c1ccc([N+](=O)[O-])o1,inactive
14,COc1ccc(C(=O)c2ccccc2)c(O)c1,inactive
15,CN(C)Cc1cc(CN(C)C)c(O)c(CN(C)C)c1,inactive
16,COC(=O)c1ccc(O)cc1,inactive
17,COCC(C)N (stereo not given),inactive
18,NC(=O)NO,inactive
19,COCCOCCOC,inactive
20,CC(C)=CCC/C(C)=C/CO,inactive
